Reference: publication PMC11006913

Molecular target: ALX3 (Homo sapiens, UniProt O95076 139-225)
Test: PBM; 200 nM protein, PBS
Details: dsDNA, one strand shown

Sequence of ALX3 (Homo sapiens, UniProt O95076 139-225) (O95076 139-225): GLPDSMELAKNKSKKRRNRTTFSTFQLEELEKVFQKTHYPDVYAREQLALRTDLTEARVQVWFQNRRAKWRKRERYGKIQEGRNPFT

Row | Sequence | binding signal
1 | ACGCCCCG | 7.57 upbm affinity estimate (log intensity, higher = more binding, comparable within an allelic series)
2 | CCGGCCAG | 7.75 upbm affinity estimate (log intensity, higher = more binding, comparable within an allelic series)
3 | AGCCGGGC | 7.71 upbm affinity estimate (log intensity, higher = more binding, comparable within an allelic series)
4 | ACCGAGGG | 7.78 upbm affinity estimate (log intensity, higher = more binding, comparable within an allelic series)

Molecular target: PROP1 (Homo sapiens, UniProt O75360 56-141)
Sequence (O75360 56-141): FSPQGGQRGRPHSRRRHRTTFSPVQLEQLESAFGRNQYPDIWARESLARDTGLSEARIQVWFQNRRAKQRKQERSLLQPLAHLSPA
Test: PBM; 200 nM protein, PBS
Details: dsDNA, one strand shown

Row | Sequence | binding signal
5 | ACTGTTAT | 8.21 upbm affinity estimate (log intensity, higher = more binding, comparable within an allelic series)
6 | GCCCGTCC | 6.49 upbm affinity estimate (log intensity, higher = more binding, comparable within an allelic series)
7 | CTTAATCA | 10.5 upbm affinity estimate (log intensity, higher = more binding, comparable within an allelic series)
8 | GAGCGGCC | 6.83 upbm affinity estimate (log intensity, higher = more binding, comparable within an allelic series)

Molecular target: PROP1 (Homo sapiens, UniProt O75360 56-141, R99H)
Sequence (O75360 56-141 R99H): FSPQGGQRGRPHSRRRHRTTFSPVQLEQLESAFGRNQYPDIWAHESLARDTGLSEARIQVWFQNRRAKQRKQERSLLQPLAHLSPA
Test: PBM; 200 nM protein, PBS
Details: dsDNA, one strand shown

Row | Sequence | binding signal
9 | ACTGTTAT | 7.73 upbm affinity estimate (log intensity, higher = more binding, comparable within an allelic series)
10 | GCCCGTCC | 6.5 upbm affinity estimate (log intensity, higher = more binding, comparable within an allelic series)
11 | CTTAATCA | 9.83 upbm affinity estimate (log intensity, higher = more binding, comparable within an allelic series)
12 | GAGCGGCC | 6.8 upbm affinity estimate (log intensity, higher = more binding, comparable within an allelic series)

Molecular target: VAX1 (Homo sapiens, UniProt Q5SQQ9 86-172)
Sequence (Q5SQQ9 86-172): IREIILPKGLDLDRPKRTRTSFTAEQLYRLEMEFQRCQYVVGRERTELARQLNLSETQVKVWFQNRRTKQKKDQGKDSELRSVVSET
Test: PBM; 200 nM protein, PBS
Details: dsDNA, one strand shown

Row | Sequence | binding signal
13 | CCGTGTCC | 6.98 upbm affinity estimate (log intensity, higher = more binding, comparable within an allelic series)
14 | CCGGCCAG | 6.85 upbm affinity estimate (log intensity, higher = more binding, comparable within an allelic series)
15 | AGTGGTAA | 9.41 upbm affinity estimate (log intensity, higher = more binding, comparable within an allelic series)
16 | AGCCGGGC | 7 upbm affinity estimate (log intensity, higher = more binding, comparable within an allelic series)

Molecular target: ALX3 (Homo sapiens, UniProt O95076 139-225, L168Q)
Sequence (O95076 139-225 L168Q): as the sequence (O95076 139-225) above, with L30Q counted along it
Test: PBM; 200 nM protein, PBS
Details: dsDNA, one strand shown

Row | Sequence | binding signal
17 | ACGCCCCG | 7.68 upbm affinity estimate (log intensity, higher = more binding, comparable within an allelic series)
18 | CCGGCCAG | 7.66 upbm affinity estimate (log intensity, higher = more binding, comparable within an allelic series)
19 | AATTAAAC | 10.2 upbm affinity estimate (log intensity, higher = more binding, comparable within an allelic series)
20 | AGCCGGGC | 7.68 upbm affinity estimate (log intensity, higher = more binding, comparable within an allelic series)
21 | ACCGAGGG | 7.65 upbm affinity estimate (log intensity, higher = more binding, comparable within an allelic series)

Molecular target: HOXD13 (Homo sapiens, UniProt P35453 263-343, T313A)
Sequence (P35453 263-343 T313A): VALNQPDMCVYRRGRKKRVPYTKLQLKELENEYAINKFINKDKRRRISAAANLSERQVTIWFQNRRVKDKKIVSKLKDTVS
Test: PBM; 200 nM protein, PBS
Details: dsDNA, one strand shown

Row | Sequence | binding signal
22 | GGCCTACC | 9.59 upbm affinity estimate (log intensity, higher = more binding, comparable within an allelic series)
23 | CCCAAAGG | 9.58 upbm affinity estimate (log intensity, higher = more binding, comparable within an allelic series)
24 | CATAAATC | 11.5 upbm affinity estimate (log intensity, higher = more binding, comparable within an allelic series)
25 | GCTCGGCC | 9.62 upbm affinity estimate (log intensity, higher = more binding, comparable within an allelic series)

Molecular target: T1, NKX2-6 (Homo sapiens, UniProt A6NCS4 118-204, F151L)
T1 sequence: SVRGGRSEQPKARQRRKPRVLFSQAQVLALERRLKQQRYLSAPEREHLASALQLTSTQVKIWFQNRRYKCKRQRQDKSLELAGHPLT
Test: PBM; 200 nM protein, PBS
Details: dsDNA, one strand shown

Row | Sequence | binding signal
26 | AGACGAGC | 9.3 upbm affinity estimate (log intensity, higher = more binding, comparable within an allelic series)
27 | ACGCCCCG | 9.33 upbm affinity estimate (log intensity, higher = more binding, comparable within an allelic series)
28 | ACTTTAAG | 10.3 upbm affinity estimate (log intensity, higher = more binding, comparable within an allelic series)

Molecular target: ALX3 (Homo sapiens, UniProt O95076 139-225, L168V)
Sequence (O95076 139-225 L168V): as the sequence (O95076 139-225) above, with L30V counted along it
Test: PBM; 200 nM protein, PBS
Details: dsDNA, one strand shown

Row | Sequence | binding signal
29 | AATTATAG | 9.73 upbm affinity estimate (log intensity, higher = more binding, comparable within an allelic series)
30 | ACGCCCCG | 7.67 upbm affinity estimate (log intensity, higher = more binding, comparable within an allelic series)
31 | AATTATTG | 9.77 upbm affinity estimate (log intensity, higher = more binding, comparable within an allelic series)
32 | CCGGCCAG | 7.61 upbm affinity estimate (log intensity, higher = more binding, comparable within an allelic series)
33 | AATTAAAC | 9.91 upbm affinity estimate (log intensity, higher = more binding, comparable within an allelic series)
34 | AGCCGGGC | 7.64 upbm affinity estimate (log intensity, higher = more binding, comparable within an allelic series)
35 | ACCGAGGG | 7.64 upbm affinity estimate (log intensity, higher = more binding, comparable within an allelic series)

Molecular target: PROP1 (Homo sapiens, UniProt O75360 56-141, F88S)
Sequence (O75360 56-141 F88S): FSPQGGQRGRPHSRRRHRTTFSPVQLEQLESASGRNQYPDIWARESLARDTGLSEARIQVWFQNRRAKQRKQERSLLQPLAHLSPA
Test: PBM; 200 nM protein, PBS
Details: dsDNA, one strand shown

Row | Sequence | binding signal
36 | ACTGTTAT | 7.48 upbm affinity estimate (log intensity, higher = more binding, comparable within an allelic series)
37 | GCCCGTCC | 6.38 upbm affinity estimate (log intensity, higher = more binding, comparable within an allelic series)
38 | CTTAATCA | 7.41 upbm affinity estimate (log intensity, higher = more binding, comparable within an allelic series)
39 | GAGCGGCC | 6.52 upbm affinity estimate (log intensity, higher = more binding, comparable within an allelic series)

Molecular target: MSX2 (Homo sapiens, UniProt P35548 130-214, F161Y)
Sequence (P35548 130-214 F161Y): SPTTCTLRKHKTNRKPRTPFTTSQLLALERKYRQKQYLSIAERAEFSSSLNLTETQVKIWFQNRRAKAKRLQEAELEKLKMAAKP
Test: PBM; 200 nM protein, PBS
Details: dsDNA, one strand shown

Row | Sequence | binding signal
40 | ACCCCGGG | 9.67 upbm affinity estimate (log intensity, higher = more binding, comparable within an allelic series)
41 | ACGCCCCG | 9.41 upbm affinity estimate (log intensity, higher = more binding, comparable within an allelic series)
42 | AATTATTG | 13.1 upbm affinity estimate (log intensity, higher = more binding, comparable within an allelic series)
43 | CGGCACCG | 9.54 upbm affinity estimate (log intensity, higher = more binding, comparable within an allelic series)

Molecular target: VAX1 (Homo sapiens, UniProt Q5SQQ9 86-172, T142I)
Sequence (Q5SQQ9 86-172 T142I): as the sequence (Q5SQQ9 86-172) above, with T57I counted along it
Test: PBM; 200 nM protein, PBS
Details: dsDNA, one strand shown

Row | Sequence | binding signal
44 | CCGTGTCC | 7.18 upbm affinity estimate (log intensity, higher = more binding, comparable within an allelic series)
45 | CCGGCCAG | 6.97 upbm affinity estimate (log intensity, higher = more binding, comparable within an allelic series)
46 | AGCCGGGC | 7.24 upbm affinity estimate (log intensity, higher = more binding, comparable within an allelic series)

Molecular target: HOXA2 (Homo sapiens, UniProt O43364 129-215, Y150S)
Sequence (O43364 129-215 Y150S): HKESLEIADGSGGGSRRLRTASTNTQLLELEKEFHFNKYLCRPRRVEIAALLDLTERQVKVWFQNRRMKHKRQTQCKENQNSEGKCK
Test: PBM; 200 nM protein, PBS
Details: dsDNA, one strand shown

Row | Sequence | binding signal
47 | ACGCCGGA | 10.5 upbm affinity estimate (log intensity, higher = more binding, comparable within an allelic series)
48 | CCGGCCAG | 10.3 upbm affinity estimate (log intensity, higher = more binding, comparable within an allelic series)
49 | CAGGCCGC | 10.4 upbm affinity estimate (log intensity, higher = more binding, comparable within an allelic series)
50 | GCTCGGCC | 10.3 upbm affinity estimate (log intensity, higher = more binding, comparable within an allelic series)

Molecular target: ALX1 (Homo sapiens, UniProt Q15699 118-204)
Sequence (Q15699 118-204): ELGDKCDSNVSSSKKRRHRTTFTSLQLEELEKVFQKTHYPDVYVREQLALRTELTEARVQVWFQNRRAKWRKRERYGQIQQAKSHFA
Test: PBM; 200 nM protein, PBS
Details: dsDNA, one strand shown

Row | Sequence | binding signal
51 | CCGGCCAG | 6.55 upbm affinity estimate (log intensity, higher = more binding, comparable within an allelic series)
52 | AATTAAAC | 12 upbm affinity estimate (log intensity, higher = more binding, comparable within an allelic series)
53 | ACCGAGGG | 6.38 upbm affinity estimate (log intensity, higher = more binding, comparable within an allelic series)

Molecular target: ALX3 (Homo sapiens, UniProt O95076 139-225, N203S)
Sequence (O95076 139-225 N203S): as the sequence (O95076 139-225) above, with N65S counted along it
Test: PBM; 200 nM protein, PBS
Details: dsDNA, one strand shown

Row | Sequence | binding signal
54 | ACGCCCCG | 7.73 upbm affinity estimate (log intensity, higher = more binding, comparable within an allelic series)
55 | CCGGCCAG | 7.66 upbm affinity estimate (log intensity, higher = more binding, comparable within an allelic series)
56 | AGCCGGGC | 7.72 upbm affinity estimate (log intensity, higher = more binding, comparable within an allelic series)
57 | ACCGAGGG | 7.63 upbm affinity estimate (log intensity, higher = more binding, comparable within an allelic series)

Molecular target: PRRX1 (Homo sapiens, UniProt P54821 80-166)
Sequence (P54821 80-166): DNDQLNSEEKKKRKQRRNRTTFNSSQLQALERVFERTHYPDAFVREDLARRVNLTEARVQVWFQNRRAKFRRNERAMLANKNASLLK
Test: PBM; 200 nM protein, PBS
Details: dsDNA, one strand shown

Row | Sequence | binding signal
58 | AGACGAGC | 9.6 upbm affinity estimate (log intensity, higher = more binding, comparable within an allelic series)
59 | CCGTGTCC | 9.13 upbm affinity estimate (log intensity, higher = more binding, comparable within an allelic series)
60 | ACCCCGGG | 9.33 upbm affinity estimate (log intensity, higher = more binding, comparable within an allelic series)
61 | ACTGTTAT | 11.4 upbm affinity estimate (log intensity, higher = more binding, comparable within an allelic series)
62 | CGGAACCG | 9.26 upbm affinity estimate (log intensity, higher = more binding, comparable within an allelic series)
63 | GGCCTACC | 9.37 upbm affinity estimate (log intensity, higher = more binding, comparable within an allelic series)
64 | GCCCGTCC | 8.92 upbm affinity estimate (log intensity, higher = more binding, comparable within an allelic series)
65 | CCCAAAGG | 9.15 upbm affinity estimate (log intensity, higher = more binding, comparable within an allelic series)
66 | CATATTGG | 11.3 upbm affinity estimate (log intensity, higher = more binding, comparable within an allelic series)
67 | ACTAATCA | 13.2 upbm affinity estimate (log intensity, higher = more binding, comparable within an allelic series)
68 | CATAAATC | 11.5 upbm affinity estimate (log intensity, higher = more binding, comparable within an allelic series)
69 | GTCCCCCA | 9.22 upbm affinity estimate (log intensity, higher = more binding, comparable within an allelic series)
70 | ACGCCGGA | 9.34 upbm affinity estimate (log intensity, higher = more binding, comparable within an allelic series)
71 | CTATAATC | 12.5 upbm affinity estimate (log intensity, higher = more binding, comparable within an allelic series)
72 | ACGCCCCG | 9.08 upbm affinity estimate (log intensity, higher = more binding, comparable within an allelic series)
73 | ACTTTAAG | 10.8 upbm affinity estimate (log intensity, higher = more binding, comparable within an allelic series)
74 | GCCGGACC | 9.39 upbm affinity estimate (log intensity, higher = more binding, comparable within an allelic series)
75 | GTCCCCAC | 9.35 upbm affinity estimate (log intensity, higher = more binding, comparable within an allelic series)

Row | Sequence | binding signal
76 | CCAACACC | 8.85 upbm affinity estimate (log intensity, higher = more binding, comparable within an allelic series)
77 | CCTGGAAC | 9.32 upbm affinity estimate (log intensity, higher = more binding, comparable within an allelic series)
78 | CCGGCCAG | 9.42 upbm affinity estimate (log intensity, higher = more binding, comparable within an allelic series)
79 | CGGCACCG | 9.57 upbm affinity estimate (log intensity, higher = more binding, comparable within an allelic series)
80 | CAGGCCGC | 9.35 upbm affinity estimate (log intensity, higher = more binding, comparable within an allelic series)
81 | GCTCGGCC | 9.13 upbm affinity estimate (log intensity, higher = more binding, comparable within an allelic series)
82 | AGTGGTAA | 11.2 upbm affinity estimate (log intensity, higher = more binding, comparable within an allelic series)
83 | TTAATCAA | 13.3 upbm affinity estimate (log intensity, higher = more binding, comparable within an allelic series)
84 | CTTAATCA | 13 upbm affinity estimate (log intensity, higher = more binding, comparable within an allelic series)
85 | GAGCGGCC | 9.59 upbm affinity estimate (log intensity, higher = more binding, comparable within an allelic series)
86 | AGCCGGGC | 9.33 upbm affinity estimate (log intensity, higher = more binding, comparable within an allelic series)
87 | CGTCTGGA | 9.19 upbm affinity estimate (log intensity, higher = more binding, comparable within an allelic series)
88 | ACCGAGGG | 9.32 upbm affinity estimate (log intensity, higher = more binding, comparable within an allelic series)
89 | GACGTTGC | 9.38 upbm affinity estimate (log intensity, higher = more binding, comparable within an allelic series)
90 | ACGTTGCG | 9.22 upbm affinity estimate (log intensity, higher = more binding, comparable within an allelic series)
91 | CGTAAGTA | 11 upbm affinity estimate (log intensity, higher = more binding, comparable within an allelic series)
92 | CACGTGGC | 9.4 upbm affinity estimate (log intensity, higher = more binding, comparable within an allelic series)
